# KB-3-1 cytotox: qHTS assay for MDR1-selective chemotherapeutics: Primary screen using the parental adenocarcinoma cell KB-3-1; AID 1347075, 2019; Potency, µM (titrated, usually from 46.1 µM), hits mostly cytotoxic; KB-3-1 viability, CellTiter-Glo ATP luminescence, 72 h; 400,000 tested, 1.4% active; further: on the % scale 0 is the no-effect control and ±100 the full control effect; nearly all actives have a fitted effect of over 60% in size
#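 Parental KB-3-1 viability, qHTS format: 72 h compound exposure, 37 °C; CellTiter-Glo; media-only wells and DMSO plates as controls; concentration-effect fits on corrected data.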
# SW480 rereplic: A quantitative high throughput screen for small molecules that induce DNA re-replication in SW480 colon adenocarcinoma cells; Potency, µM (doses to about 46.1 µM), without a hit: at the top dose re-replication activation, actives largely listed as activators; SW480 DNA re-replication, Hoechst DNA content imaging, 48 h; 340,000 tested, 1.8% active; further: % of control where 0% means no effect; nearly all actives have a fitted effect of over 55% in size
#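 Readout is total intensity of Hoechst-stained nuclei, excited at 405 nm and collected at 500-530 nm. Compound treatment lasted 48 hr at 37 C in 5% CO2 before staining.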
# HT1080NT lethal: qHTS for induction of synthetic lethality in tumor cells producing 2HG: qHTS for the HT-1080-NT fibrosarcoma cell line; 360,000 tested, 1.6% active; AID 686970, 2013; HT-1080-NT fibrosarcoma viability, CellTiter-Glo ATP luminescence, 48 h; Potency, µM (doses to about 46.1 µM), for the others: at the top dose activity, negative = less viability, actives largely listed as cytotoxic;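 further: NT is the 2HG producing partner of a matched IDH1 knockdown line; 0% = DMSO-treated cells and -100% = media-only wells without cells; nearly all actives have a fitted effect of over 55% in size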
#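 HT-1080-NT fibrosarcoma cells (2HG-overproducing), 750 cells/well in RPMI with 5% FBS, dosed after 2 h and incubated 48 h at 37C. CellTiter-Glo luminescence normalized to DMSO and no-cell wells; concentration-response curves fitted and classed.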
# KB-V1 cytotox: qHTS assay for MDR1-selective chemotherapeutics: Primary screen using the drug-selected MDR subline cells KB-V1 | AID 1347076, 2019 | Potency, µM (top dose mostly 46.1 µM), most hits filed as cytotoxic | 400,000 tested, 3.4% active | KB-V1 MDR cells viability, CellTiter-Glo, 72 h; further: on the % scale 0 is the no-effect control and ±100 the full control effect; nearly all actives have a fitted effect of over 60% in size
#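 Potencies derive from concentration-effect curves fitted to normalized luminescence (CellTiter-Glo) of KB-V1 cells treated for 72 h at 37 degrees C in phenol-red-free DMEM containing 10% FBS.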
# MCF10A rerep: A quantitative high throughput screen for small molecules that induce DNA re-replication in MCF 10a normal breast cells; MCF 10A DNA re-replication, Hoechst nuclear intensity, 48 h; 350,000 tested, 2.9% active; AID 624296, 2012; Potency, µM (top dose mostly 46.1 µM), without a hit: top-dose activity, positive = re-replication, actives largely listed as activators; further: % of control where 0% means no effect; nearly all actives have a fitted effect of over 50% in size
# HT1080 IDH1KD tx: qHTS for induction of synthetic lethality in tumor cells producing 2HG: qHTS for the HT-1080-IDH1KD cell line. Potency, µM (top dose mostly 46.1 µM), inactives show top-dose activity, negative = toxicity, hits mostly cytotoxic. AID 686971, 2013. 360,000 tested, 2% active. HT-1080 IDH1 knockdown viability, ATP luminescence, 48 h;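 further: 0% = DMSO wells and -100% = cell-free medium wells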
#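 HT-1080-IDH1KD cells (IDH1 knocked down), 750/well in RPMI with 5% FBS, treated with compound 48 h at 37 degrees C. Viability by CellTiter-Glo luminescence, normalised to DMSO and no-cell wells; concentration-response curves classed.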
# An asterisk follows results filed as active; i = inactive; ? = inconclusive; . = no result given; [ ] = remark or other dose. This is a sample that favours compounds with a hit; in the whole collection about 8% have one here. The call rests on the fitted dose curve; in most records, active means well fitted curve in the direction sought with a large enough effect; inconclusive means small, poorly fitted or top-dose-only effect, or another doubt; inactive means no such curve, though single readings can be large; an effect the other way counts as inactive or inconclusive. Potency means the concentration at half of the fitted maximal effect.
SMILES,KB-3-1 cytotox,SW480 rereplic,HT1080NT lethal,KB-V1 cytotox,MCF10A rerep,HT1080 IDH1KD tx
O=C(Nc1cc(N2CCCCC2)ncn1)c1ccc(F)cc1,i,-3%,9%,i,0%,7%
CCc1c(C)c(C#N)c2nc3ccccc3n2c1NCc1ccco1,i,?,-12%,?,?,-10%
O=C(CSc1nc2ccc(Nc3nc(N4CCOCC4)nc(N4CCOCC4)n3)cc2s1)N1CCOCC1,i,-7%,-4%,i,?,-2%
Cc1nnc(OCc2nc3ccccc3n2C)c2ccccc12,?,1%,-2%,9.2µM*,-9%,1%
FC(F)(F)c1nc2ccccc2n2c(-c3ccc(Cl)cc3Cl)nnc12,18µM*,?,?,?,26%,?
CC[n+]1c(/C=C/C=C/N(C(C)=O)c2ccccc2)sc2ccccc21,16µM*,0%,?,?,-6%,?
O=C(N/N=C/c1ccccc1OC(F)F)c1cc(-c2ccncc2)nc2ccccc12,18µM*,12µM*,?,i,4.6µM*,2.1µM*
O=C(Nc1ccc2oc(-c3cc(Br)ccc3Cl)nc2c1)c1ccc2ccccc2c1,i,.,.,i,.,.
O=C(CCNS(=O)(=O)c1ccc2[nH]c(=O)oc2c1)Nc1cccc(Br)c1,i,?,0%,i,9%,17%
CCCCOn1c(C)c(C(=O)OCC)c2c3nonc3ccc21,i,19%,-2%,8.2µM*,?,0%
Cc1ccc(/C=C/C(=O)c2c(C)cc(C)[nH]c2=O)cc1,?,?,?,?,?,10µM*
COC(=O)c1[nH]c2cc(OC)ccc2c1NC(=O)CCN1CCN(c2ccccc2)CC1,i,-7%,6%,i,62%[0.0737 µM],22%
CCCNC(=O)C12CCC(C)(C(=O)C1Br)C2(C)C (configuration not stated),i,1%,12%,?,13%,6%
Cc1ccc2sc(N(CCCN(C)C)C(=O)c3ccc(S(=O)(=O)N(C)C)cc3)nc2c1C,i,3%,-10%,i,9%,-11%
CCOC(=O)c1c(NC(=S)N2CCOCC2)sc(C)c1C,i,-5%,0%,?,1%,-4%
CC(C)(C)C1CCC(OCC(O)CN2CCN(Cc3ccccc3)CC2)CC1 (configuration not stated),i,15µM*,-22%,i,41%,-13%
CC1=CC(C)(C)n2c(O)c(N=N)c3c(C)c(C)cc1c32,i,?,-6%,?,23µM*,-18%
COc1ccc(C(=O)NC(=S)N2CC(C)OC(C)C2)cc1 (configuration not stated),i,-2%,5%,i,-1%,23%
O=C(/C=C/c1ccc2c(c1)OCO2)c1ccc(O)cc1O,?,?,-7%,i,?,-40%
Cc1cc(NCCN2CCOCC2)n2nc(C)c(-c3ccc(Cl)cc3)c2n1,?,12%,23µM*,23µM*,-1%,?
CCN1/C(=C/c2cccc[n+]2C)Sc2ccc(OC)cc21,?,1%,?,i,19%,?
CCOC(=O)CSc1nnc([C@H](CC(C)C)NC(=O)OC(C)(C)C)o1,i,1%,10%,i,1%,2%
